Screening results as filed in PubChem.
Compounds with a hit are over-represented: about 8% of the library has one in this group of screens.
HT1080 IDH1KD tx – HT-1080 IDH1 knockdown cell toxicity (counter line). Potency, µM (top dose mostly 46.1 µM), inactives show at the top dose activity, negative = toxicity, actives largely listed as cytotoxic. 360,000 compounds, 2% hits. AID 686971. HT-1080 IDH1 knockdown viability, ATP luminescence, 48 h;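 also: 0% = DMSO wells and -100% = cell-free medium wells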
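IDH1KD HT-1080 cells, 750/well, RPMI + 5% FBS; compound pinned after 2 h settling; 48 h, 37 °C; CellTiter-Glo luminescence; % activity normalised to DMSO and no-cell wells; curves fitted, classed by r2 and efficacy.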
HT1080NT lethal – kills 2HG-producing HT-1080-NT fibrosarcoma cells; HT-1080-NT fibrosarcoma viability, CellTiter-Glo ATP luminescence, 48 h; Potency, µM (titrated, usually from 46.1 µM), without a hit: top-dose activity, negative = less viability, hits mostly cytotoxic; 360,000 compounds, 1.6% hits; AID 686970;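 also: NT is the 2HG producing partner of a matched IDH1 knockdown line; 0% = DMSO-treated cells and -100% = media-only wells without cells; nearly all actives have a fitted effect of over 55% in size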
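Fibrosarcoma NT cells, 750 per well in 5% FBS RPMI, were exposed to compound for 48 hours. Viability: CellTiter-Glo luminescence.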
SW480 rereplic – DNA re-replication induction in SW480 cells | AID 624297 | Potency, µM (doses to about 46.1 µM), for the others: top-dose re-replication activation, hits mostly activators | 340,000 compounds, 1.8% hits | SW480 DNA re-replication, Hoechst DNA content imaging, 48 h; also: % of control where 0% means no effect; nearly all actives have a fitted effect of over 55% in size
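Treated cells incubate 48 hr (37 C, 5% CO2), are stained 40 min with Hoechst, and nuclear fluorescence is enumerated; a rise in nuclei with high DNA signal marks re-replication.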
MCF10A rereplic – induces DNA re-replication in MCF 10a normal breast cells; MCF 10A DNA re-replication, Hoechst nuclear intensity, 48 h; Potency, µM (top dose mostly 46.1 µM), without a hit: at the highest dose activity, positive = re-replication, hits mostly activators; 350,000 compounds, 2.9% hits; AID 624296; also: % of control where 0% means no effect; nearly all actives have a fitted effect of over 50% in size
KB-3-1 tox – KB-3-1 parental cell cytotoxicity; KB-3-1 viability, CellTiter-Glo ATP luminescence, 72 h; Potency, µM (series often up to 46.1 µM), most hits filed as cytotoxic; 400,000 compounds, 1.4% hits; AID 1347075; also: % is scaled to controls: 0 for no effect and ±100 for the full control effect; nearly all actives have a fitted effect of over 60% in size
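Multi-concentration cytotoxicity screen in KB-3-1 cells grown in DMEM lacking phenol red with 10% FBS. After 72 h at 37 °C with compound, ATP-dependent luminescence was recorded.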
KB-V1 cytotox – kills drug-selected multidrug resistant KB-V1 cells; KB-V1 MDR cells viability, CellTiter-Glo, 72 h; Potency, µM (series often up to 46.1 µM), actives largely listed as cytotoxic; 400,000 compounds, 3.4% hits; AID 1347076; also: % is scaled to controls: 0 for no effect and ±100 for the full control effect; nearly all actives have a fitted effect of over 60% in size
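KB-V1, DMEM (no phenol red) + 10% FBS; cpd pin-transferred, titration series; 72 h, 37 degrees C; CellTiter-Glo, luminescence. Data normalized, curve-fit.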
Numbers without * were called inactive; i = inactive; u = inconclusive; x = no result given; [ ] = another dose, or the depositor's remark. Calls follow the shape of the dose curve; as a rule, active = well fitted curve in the direction sought with a large enough effect; inconclusive = small, poorly fitted or top-dose-only effect, or another doubt; inactive = no such curve, though single readings can be large; an effect the other way counts as inactive or inconclusive. Potency is read from the fitted curve at half-maximal effect.

SMILES	HT1080 IDH1KD tx	HT1080NT lethal	SW480 rereplic	MCF10A rereplic	KB-3-1 tox	KB-V1 cytotox
Cc1cccc(COCC(Cc2ccccc2)N2CCN(C(=O)c3ccc(C(F)(F)F)cc3)CCC2=O)c1 (centres undefined)	-29.4%	-1.7%	7.1%	u	20.6µM*	11.6µM*
Cn1c(=O)[nH]c(=O)c2c1nc(Br)n2Cc1cccc(Br)c1	4.61µM*	6.51µM*	u	u	u	u
O=C(Nc1cccnc1Cl)c1ccc(Cl)c([N+](=O)[O-])c1	8.2%	7.8%	23.1µM*	14.7%	i	i
O=S(=O)(Nc1ccc(N=Nc2ccccc2)cc1)c1ccccc1	-15.3%	15.2%	0.1%	u	i	3.26µM*
CCOc1ccc(NC(=O)CSc2nnc(CNC(=O)C34CC5CC(CC(C5)C3)C4)n2CC)cc1	x	x	x	x	i	i
CCSc1ncc(Cl)c(C(=O)Nc2sc3c(c2C(=O)NCCOC)CCCC3)n1	x	x	x	x	i	i
Cc1cc(C)n(-c2nnc(NCc3ccc(Cl)cc3)nn2)n1	-28.0%	-15.2%	11.6µM*	18.7%	i	i
CCOc1ccccc1-c1noc(CSc2nnc(-c3ccccc3)n2-c2ccc(OC)cc2)n1	x	x	x	x	i	u
CC(=O)N(C)C1=C(N2CCOCC2)C(=O)c2ccccc2C1=O	0.891µM*	1.58µM*	u	0.731µM*	1.16µM*	11.6µM*
COc1cc(CNC(=O)Nc2nc(C(N)Cc3ccc(Cl)cc3)cs2)cc(OC)c1OC (centres undefined)	u	6.51µM*	x	x	u	i
COc1ccc(NC(=O)c2cc3c(s2)-c2c(C)cccc2OC3)c(OC)c1	x	x	x	x	i	u
Cc1nnc2sc(-c3cccc4ccccc34)nn12	5.0%	8.3%	-2.9%	-188.2%[0.0737 µM]	7.31µM*	5.17µM*
Cc1ccccc1C(=O)N1CCN(c2ccc(NC(=O)c3ccc([N+](=O)[O-])o3)cc2)CC1	2.59µM*	1.3µM*	1.64µM*	u	5.8µM*	u
CCOc1ccc(-n2c(-c3ccc(Br)cc3)c[n+]3c2CCCCC3)cc1	u	8.2µM*	-0.3%	u	u	i
COc1cc2c(NC3CCN(C)CC3)nc(N3CCCN(C)CC3)nc2cc1OCCCN1CCOCC1	x	x	x	x	u	i
COc1cccc(CNC(=O)C2CCN(C(=O)N3CCOc4ccc(Cl)cc43)CC2)c1OC	x	x	x	x	i	i
Cc1cc(=O)n(CC(=O)N2CCCCC2)c2c1c(C)nn2C	x	x	x	x	i	i
Cc1ccccc1OCC(=O)NCC(c1cccs1)N1CCOCC1 (centres undefined)	-10.0%	-7.1%	u	-5.1%	u	16.4µM*
O=S(=O)(c1cccc(Br)c1)N1CCN(c2nc(-c3cccs3)nc3ccccc23)CC1	x	x	x	x	i	i
O=C(O)CN1C2=NCCCN2c2ccccc21	19.4%	18.8%	u	-46.3%	i	i
O=C(O)c1cc(-c2ccc3c(c2)OCO3)nc2ccccc12	-9.0%	-15.8%	-3.0%	9.7%	i	i
CCc1nc2ccc(C(=O)NCc3ccco3)cc2nc1CC	10.7%	12.8%	-5.6%	0.3%	i	i
N#C/C(=C(/O)c1cccs1)c1nc2ccccc2[nH]1	1.1%	-2.0%	16.4µM*	18.4µM*	i	u
Cc1nn(CC(=O)NCc2ccc(-n3cccn3)cc2)c(C)c1[N+](=O)[O-]	6.0%	0.5%	0.517µM*	0.2%	i	i
CC(=O)OCC(=O)[C@@]1(O)CCC2C3C[C@H](C)C4=CC(=O)C=CC4(C)C3C(O)CC21C (some centres undefined)	x	x	-0.9%	-2.6%	x	x
SMILES	HT1080 IDH1KD tx	HT1080NT lethal	SW480 rereplic	MCF10A rereplic	KB-3-1 tox	KB-V1 cytotox
CCCCn1c2c(c(=N)c3ccccc31)CCC2	-14.7%	u	-11.2%	23.1%	u	i
O=C(Nc1ccc(OCC(F)(F)C(F)F)c(C(F)(F)F)c1)c1ccc(Cl)cc1	14.6µM*	25.9µM*	u	23.1µM*	u	u
CNc1oc(/C=C/c2cccc(OC)c2)nc1C#N	2.0%	-0.9%	18.4µM*	20.6µM*	i	i
CN(Cc1ccccc1)S(=O)(=O)c1cc(Br)cc2c1N(C(=O)C1CC1)CC2	x	x	x	x	i	i
CC(N)c1csc(Nc2nncc3ccccc23)n1 (centres undefined)	18.4µM*	u	x	x	i	i
CCSc1nn(CC(=O)Nc2cccc(CC)c2)c(N)c1S(=O)(=O)c1ccccc1	x	x	x	x	u	i
N#C/C(=C(/O)c1ccc([N+](=O)[O-])s1)c1nc2ccccc2[nH]1	u	u	u	-5.4%	u	i
COCC(C)N=C1NN=C(c2ccc(NC(C)=O)cc2)CS1 (centres undefined)	-2.0%	-25.2%	u	5.8µM*	i	i
COc1cccc(Cc2nc3ccccc3nc2SCC(=O)NCCc2ccccc2)c1	x	x	x	x	i	i
CC(C)OCCCNC(=O)c1ccc2c(c1)N(Cc1c(F)cccc1Cl)C(=O)c1ccccc1S2	x	x	x	x	i	i
CCn1c(C)c(/C=N/Nc2nc3ccccc3s2)c2ccccc21	8.91µM*	3.55µM*	u	10.7%	i	i
O=C(COC(=O)CCC(=O)c1ccc(F)cc1)Nc1cccc(S(=O)(=O)N2CCOCC2)c1	-0.7%	-0.2%	-2.2%	-1.3%	i	i
O=C(C[n+]1ccncc1)c1ccc(Br)cc1	x	x	x	x	i	i
CCOC(=O)C1=C(COC(=O)/C=C/c2ccc(OCC)c(OC)c2)NC(=O)NC1C (centres undefined)	-14.8%	-11.2%	-0.5%	8.4%	i	i
Cc1ccc(NC(=O)c2c(C)nc3sc(C(=O)Nc4ccc(F)cc4)c(N)c3c2-c2ccc(C)o2)c(C)c1	x	x	x	x	i	i
Cc1c(CCC(=O)NCCc2ccc(Cl)cc2)c(=O)oc2c(C)c(O)ccc12	x	x	x	x	i	i
COc1ccc(C(=O)CSc2nnc(CCc3ccccc3)n2-c2ccccc2)cc1	3.1%	15.0%	17.3%	7.31µM*	i	9.2µM*
COc1ccc(N(CC(=O)NCCSCc2c(F)cccc2Cl)S(C)(=O)=O)cc1OC	2.6%	0.7%	3.5%	0.7%	i	8.2µM*
